NFkB transloc pot – enhancers of NFkB p65 translocation in HUVEC – imaging, IL-1B stimulus, high-content imaging, primary screen | activation, % at 2 µM | HUVEC IL-1B NFkB p65 nuclear translocation imaging | actives 0.3% (n = 94,000);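 active = activation above 40%, about the mean plus 3 SD, also judged a hit on visual image review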;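 note: percent activation is computed from the nuclear over cytoplasmic p65 intensity ratio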
sEH act – soluble epoxide hydrolase activators, primary screen, biochemical, human sEH | Bifunctional epoxide hydrolase 2 (Homo sapiens), P34913 | purified human sEH enzymatic activity, activator screen | activation, % at 2 µM | actives 0.04% (n = 91,000); in the data active = activation above about 37%
Target sequence (P34913 whole entry, looked up): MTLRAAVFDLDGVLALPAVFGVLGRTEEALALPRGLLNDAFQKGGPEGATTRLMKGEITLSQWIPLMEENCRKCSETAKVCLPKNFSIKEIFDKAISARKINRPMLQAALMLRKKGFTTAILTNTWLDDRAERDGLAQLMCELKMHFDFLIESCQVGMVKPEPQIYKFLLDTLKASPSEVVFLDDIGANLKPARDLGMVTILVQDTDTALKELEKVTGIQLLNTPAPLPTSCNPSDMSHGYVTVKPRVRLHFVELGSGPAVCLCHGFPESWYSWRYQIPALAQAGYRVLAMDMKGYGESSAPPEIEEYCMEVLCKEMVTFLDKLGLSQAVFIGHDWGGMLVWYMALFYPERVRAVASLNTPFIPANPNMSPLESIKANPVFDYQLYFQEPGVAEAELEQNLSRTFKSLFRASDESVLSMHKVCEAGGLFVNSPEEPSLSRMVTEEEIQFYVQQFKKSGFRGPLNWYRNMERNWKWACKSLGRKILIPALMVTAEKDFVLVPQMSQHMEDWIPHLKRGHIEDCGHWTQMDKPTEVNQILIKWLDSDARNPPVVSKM
sEH inh – soluble epoxide hydrolase inhibitors, primary screen, biochemical, human sEH; Bifunctional epoxide hydrolase 2 (Homo sapiens), P34913; recombinant human sEH enzymatic activity assay; inhibition, % at 2 µM; actives 0.34% (n = 91,000); AID 707, 2007; in the data active = inhibition above about 80%
IL1B cytotox – cytotoxicity in IL-1B stimulated HUVEC, primary screen, cytotoxicity control for IL-1B NFkB translocation project, imaging, Hoechst nuclear count, IL-1B stimulus; HUVEC cell count loss; cell count reduction, % at 2 µM; actives 0.41% (n = 94,000); AID 845, 2007;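 active = cell count reduction more than 3 SD above the screen-wide mean, cut at about 70% in these data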;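 note: normalized per plate to untreated control cells as the no-loss baseline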
IL1B NFkB inh – inhibitors of IL-1B driven NFkB p65 nuclear import, primary screen, imaging, HUVEC, IL-1B stimulus, high-content imaging. HUVEC IL-1B NFkB p65 nuclear translocation imaging. inhibition, % at 2 µM. actives 0.43% (n = 94,000). AID 796, 2007;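 active = inhibition above about 30% together with a positive call from visual inspection of the well image, limit read from the data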;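 note: nuclear over cytoplasmic p65 intensity ratio measured by imaging; 0% = IL-1B stimulated DMSO wells and 100% = unstimulated DMSO wells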
Cav3 T inh – Cav3.2 calcium influx blockers – cell-based, Fluo-4 calcium fluorescence, FDSS, MLSMR library, primary screen. actives 4% (n = 100,000). Cav3.2-expressing cells; active compounds read low. Voltage-dependent T-type calcium channel subunit alpha-1H (Homo sapiens), O95180. AID 449739, 2010. B-score at 10 µM;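 active = single-dose well whose peak fluorescence ratio is a statistical outlier from its plate by either plate-standardised score or position-corrected B-score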
An asterisk follows results filed as active; nt = no result shown. Only some compounds are listed: those with a hit (about 4.6% of all), similar ones and a draw of the others.

SMILES	NFkB transloc pot	sEH act	sEH inh	IL1B cytotox	IL1B NFkB inh	Cav3 T inh
CCOC(=O)C(O)(c1ccc(N(CC)S(=O)(=O)c2ccccc2)cc1)C(F)(F)F (stereo not given)	-3.8	-2.0	4.9	-5.7	3.8	-5.14*
COCCn1c(-c2ccccc2)cc(C(=O)O)c1C	-11.2	12.5	-10.9	39.7	11.2	nt
O=C(Cc1ccccc1)N1CCN(C/C=C/c2ccccc2)CC1	15.0	-11.8	10.7	-18.3	-15.0	-0.166
Cn1c2ccccc2c2c(C(=O)N3CCC4(CC3)OCCO4)cn(C3CCCCC3)c(=O)c21	15.2	0.7	-0.4	-20.6	-15.2	-5.05*
C/C=C1\CN2[C@H]3C[C@@]45c6ccccc6N(C)[C@H]4[C@@H]2CC1C3[C@H]5O (stereo not given in full)	nt	nt	nt	nt	nt	-4.6*
OC(COCc1ccc(Cl)cc1)CN1CC=C(c2ccccc2)CC1 (stereo not given)	nt	nt	nt	nt	nt	-6.59*
CCC(=O)c1cn(Cc2ccc(C#N)cc2)c2ccccc12	-7.4	3.9	-5.8	-4.8	7.4	-2.12
Cc1ccc(NC(=O)CN2C(=O)CN=C(c3ccccc3)c3cc(Cl)ccc32)cc1	-13.3	1.7	-3.3	13.7	13.3	-6.68*
CCCCCCCSc1cc(OC)c(CCNC)cc1OC	-14.2	1.6	-0.9	-14.8	14.2	0.397
CCC(=NCCCn1ccnc1)c1c(O)n(Cc2ccccc2)c(=O)[nH]c1=O	-9.8	15.5	-14.9	-1.3	9.8	0.355
O=C1NC(=S)NC(=O)C1C/C=C/c1ccccc1	9.8	-2.2	-1.3	6.2	-9.8	-0.0156
Cc1ccc(CC2C(=O)N(C)C(=O)N(C)C2=O)s1	0.5	-2.3	1.8	2.2	-0.5	0.263
Cc1ccc(C(c2nnnn2Cc2ccccc2)N2CC=C(c3ccc(F)cc3)CC2)cc1 (stereo not given)	0.4	-4.9	7.5	-30.0	-0.4	-3.16*
O=C(COc1ccc(Cl)cc1)N1CCN(Cc2ccccc2)CC1	42.8*	nt	nt	-17.0	-42.8	-2
CCCCOP(=O)(OCCCC)/C(C#N)=C(/C)O	27.2	13.4	-17.5	5.1	-27.2	-0.621
Cc1ccc(-n2nc(C)c3c2NC(=O)CSC3c2ccc3c(c2)OCO3)cc1 (stereo not given)	nt	nt	nt	nt	nt	-8.38*
O=C(CN1CCOCC1)c1cccc2ccccc12	27.9	-4.9	6.9	-5.4	-27.9	-0.196
Cc1ccccc1C1=NCC(=O)N(CC(=O)NCc2ccco2)c2sc3c(c21)CCCC3	10.4	7.1	-7.0	-15.8	-10.4	-7.21*
CN(C)c1ccc(NC(=O)CN2C(=O)CN=C(c3ccccc3)c3cc(Cl)ccc32)cc1	-5.7	11.9	-13.7	3.6	5.7	-8.87*
Cc1ccc2occ(CN3CC4CC(C3)c3cccc(=O)n3C4)c(=O)c2c1 (stereo not given)	nt	nt	nt	nt	nt	-0.754
CC(C)OCCCNC(=O)c1c(N)n(CC2CCCO2)c2nc3ccccc3nc12 (stereo not given)	-97.3	6.3	-11.0	90.0*	97.3*	-4.48*
CCCCC/C(=N\O)c1c[nH]c2ccccc12	6.6	-12.1	14.6	-22.2	-6.6	-4.6*
OC(c1ccccc1)(c1ccccc1)C1CCNCC1	16.1	-6.3	5.7	-9.5	-16.1	-5*
O=C(Cn1ncc2c3ccccc3n(Cc3cccc(Cl)c3)c2c1=O)N1CCC2(CC1)OCCO2	nt	nt	nt	nt	nt	-10.7*
CCN1/C(=C\C=C\C2=[N+](CC)c3ccccc3C2(C)C)C(C)(C)c2ccccc21	19.0	5.5	-3.5	-17.5	-19.0	nt
SMILES	NFkB transloc pot	sEH act	sEH inh	IL1B cytotox	IL1B NFkB inh	Cav3 T inh
CC(C)C(=O)c1cn(Cc2ccccc2C#N)c2ccccc12	1.9	-6.3	5.9	12.0	-2.0	-5.63*
CCOC(=O)c1c(-n2c(C)cc(/C=C3/C(=O)NC(=O)N(CC)C3=O)c2C)sc2c1CCCC2	10.2	7.5	-9.6	-15.2	-10.2	-3.51*
CN(C)c1ccc(NC(=O)CN2C(=O)CN=C(c3ccccc3)c3ccccc32)cc1	14.3	10.3	-13.3	-76.8	-14.3	-5.04*
Nc1c(C(=O)OC2CCCCC2)c2nc3ccccc3nc2n1CC1CCCO1 (stereo not given)	5.8	-5.7	5.6	9.0	-5.8	nt
CCN(c1ccc(C(O)(C(=O)OC)C(F)(F)F)cc1)S(=O)(=O)c1ccccc1 (stereo not given)	nt	nt	nt	nt	nt	-2.91*
O=C1CN=C(c2ccc(Br)cc2)c2oc3ccccc3c2N1	-6.5	3.0	-6.1	-3.3	6.5	0.917
OC(c1ccc(F)cc1)(c1ccc(F)cc1)[C@@H]1CCCN1	2.0	8.1	-7.3	-8.1	-2.0	nt
COc1cccc(OC)c1C1=NCC(=O)Nc2c1oc1ccc(Br)cc21	nt	nt	nt	nt	nt	-4.24*
CCC(C)C1N=C(c2ccccc2)c2cc(Cl)ccc2N(CC(=O)NCc2ccco2)C1=O (stereo not given)	-6.3	7.3	-10.1	15.4	6.3	0.633
COP(=O)(OC)C1(Nc2ccc(C)cc2)CCCCC1	nt	10.1	-9.9	nt	nt	-0.00362
C=Cn1ccnc1P(=S)(c1ccc(N(C)C)cc1)c1nccn1C=C	12.7	-4.9	6.2	-24.2	-12.7	-0.176
Cc1ccc(S(=O)(=O)NCC2CCC(C(=O)N3CCC4(CC3)OCCO4)CC2)cc1 (stereo not given)	-9.0	-10.0	9.6	-38.3	9.0	0.027
CN1C(=O)NC(=O)[C@]2(Cc3ccccc3N3CCN(c4ccccc4)CC32)C1=O (stereo not given in full)	5.8	0.9	-1.6	-3.8	-5.8	-1.19
CC(C)NS(=O)(=O)c1ccc(OCC(=O)N2CCN(Cc3ccccc3)CC2)cc1	11.4	1.2	-1.9	-42.7	-11.4	nt
O=C(CNS(=O)(=O)c1ccc(Br)s1)N1CCC2(CC1)OCCO2	42.6*	-6.4	6.5	13.9	-42.6	0.922
Cn1c2ccccc2c2cnn(CC(=O)N3CCC4(CC3)OCCO4)c(=O)c21	-6.2	-12.9	11.7	16.3	6.2	nt
CN(C)[C@@H]1C(=O)C(C(N)=O)=C(O)[C@@]2(O)C(=O)C3=C(O)c4c(O)cccc4[C@@](C)(O)[C@H]3[C@H](O)[C@@H]12	nt	nt	nt	nt	nt	-3.75*
COC(=O)C(C)Oc1cc(C)cc2oc(=O)c3c(c12)CCC3 (stereo not given)	17.6	-6.4	8.3	-5.2	-17.6	0.393
CCOC(=O)N(CC)c1ccc(C(O)(C(=O)OCC)C(F)(F)F)cc1 (stereo not given)	nt	nt	nt	nt	nt	-1.26
O=C1NC(=O)[C@]2(Cc3ccccc3N3CCN(c4ccccc4)CC32)C(=O)N1c1ccccc1 (stereo not given in full)	2.1	0.1	1.5	-30.2	-2.1	-4.55*

Screening results deposited in PubChem BioAssay by several laboratories.
